# Source: ChEMBL document CHEMBL3988442, “University of Dundee, Small-Polar-MMV Screening Library” (2021)
# About 13,000 (27%) of roughly 48,000 compounds showed an effect of 50% or more. The list shows a part of the results.
# Tested on: Wolbachia pipientis
# Experiment: Anti-Wolbachia Cell-Based Screen
# Assay type: functional
# Parameters: scale not given: in the data most compounds retested in dose-response had high values
# Details: 5 µM
row,Compound,Percent Effect
1,CC(C)NC(=O)Nc1ccc(CNCc2ccc(OC(F)F)cc2)cc1,126.1%
2,O=C(C1CN(CC2CCOCC2)CC12CCOCC2)N1CCOCC1.O=C(O)C(F)(F)F (centres undefined),5.554%
3,O=C(c1ccc(Br)o1)N1CCN(Cc2ccc(OC(F)(F)F)cc2)CC1,-3.633%
4,CC(C)NC(=O)CN(C)C(=O)c1c(Cl)c2ccccc2n1C,7.479%
5,CN(C)CCN1C(=O)C[C@@H]2[C@@H]1CCN2S(=O)(=O)c1ccccc1.O=C(O)C(F)(F)F,-18.17%
6,Cc1[nH]ncc1C(=O)N1CCOC(c2cccs2)C1 (centres undefined),6.058%
7,COCC1CN(C(=O)c2cnc(C)cn2)Cc2ncnn2C1 (centres undefined),-2.14%
8,COc1ccccc1C(=O)NC[C@H]1COCc2nc3c(C)cccc3n21,-7.945%
9,CN(Cc1nnc(C2CC2)o1)C(c1ccc(F)cc1)c1cccnc1 (centres undefined),14.1%
10,Cc1ccc([C@]2(O)CC[C@H]3CN(Cc4cccc(Cl)c4Cl)C[C@H]32)nc1.O=C(O)CC(O)(CC(=O)O)C(=O)O,-1.737%
11,O=C(NCc1ccncc1)N(Cc1ccccc1F)C1CC1,1.311%
12,O=C(c1coc2ccccc12)N1CCCC(O)(CO)CC1 (centres undefined),-11.92%
13,O=C(N1CCN(c2ccccc2O)CC1)C1(O)Cc2ccccc2C1,-7.176%
14,CC(C)CN1CCc2[nH]cnc2C12CCN(C(=O)c1cc[nH]n1)CC2,-17.95%
15,CCn1nc(C)c(S(=O)(=O)Nc2cccc(C(=O)O)c2C)c1C,-0.6024%
16,CNc1cc(CNC(=O)c2ccncc2)nc(-c2ccncc2)n1,109.4%
17,C=C(C)Cn1nnc(C2(NC(=O)c3ccccc3)CCCC2)n1,-0.5972%
18,COc1ccc(C(=O)N2CCC(Oc3ccccc3C)(C(=O)O)CC2)o1,-4.68%
19,COC(=O)C1CN(Cc2ccc(-c3ccncc3)cc2F)C[C@@H](C)O1 (some centres undefined),4.503%
20,COCCNC(=O)c1cc(C)nc(C2CCN(C)CC2)n1,102.6%
21,c1ccc(-c2cnc(CN3CCCC3Cn3cncn3)o2)cc1 (centres undefined),-9.309%
22,O=C(O)C(F)(F)F.O=S(=O)(c1cccs1)N1CCCn2cnc(CO)c2C1,-6.746%
23,CC(C)Oc1ccc(C(=O)N2CC[C@H](O)[C@@H](n3ccnc3)CC2)cc1,122.3%
24,CNc1cc(C2CCCN(C(=O)c3ccc(=O)[nH]n3)C2)ccn1 (centres undefined),169.1%
25,c1ccc(-c2nc3c(c(NCCCn4cncn4)n2)CCNCC3)nc1,-4.021%
26,Cc1noc(C)c1NC(=O)N1CCC(NC(=O)OC(C)(C)C)CC1,-9.132%

row,Compound,Percent Effect
1,CCN(Cc1ccc(CN(C)C)cc1)C(=O)c1ccncc1O,4.477%
2,Cn1cnc(S(=O)(=O)NCCCN2CCCCCC2)c1Cl,0.4653%
3,COc1ccc(F)c(-c2nccn2CCN2CCCC2)c1,-4.269%
4,COC(=O)C(NC(=O)c1cc(F)cc(F)c1)c1cccnc1 (centres undefined),7.008%
5,CCc1nc(NC(=O)NCCc2scnc2C)nn1C,3.208%
6,CC(C(=O)NCc1ccc(N2CCNC(=O)C2)cc1)c1cccs1 (centres undefined),88.68%
7,CC(C)N1CCC(CNC(=O)CCc2cc(F)ccc2F)C1 (centres undefined),16.43%
8,CC(=O)Nc1ccc(Cl)c(C(=O)N(C)C(C)c2ccon2)c1 (centres undefined),2.031%
9,O=C1COC2(CCN(Cc3ccncc3)CC2)CN1CC1CC1,-5.616%
10,Cc1noc(C2CCCN(C(=O)c3cc(Cl)c(Cl)n3C)C2)n1 (centres undefined),3.125%
11,COc1ccc2c(c1)C(NCCc1ccccn1)CCCO2 (centres undefined),1.37%
12,CS(=O)(=O)N1C[C@@H]2CC[C@H](C1)N(C(=O)Cn1ccc3ccccc31)C2,-4.366%
13,CNC(=O)N1CCC2(CC1)CN(C)c1ccc(F)cc12,-1.265%
14,CC(C)c1nc(C2CCCN(C(=O)CCCn3ccnc3)C2)no1 (centres undefined),94.72%
15,O=C(O)C(F)(F)F.O=C(c1ccno1)N1CCO[C@@H]2CC(COCc3ccccn3)C[C@H]21 (some centres undefined),99.5%
16,Cc1nc(C)c(C(=O)NCCNC(=O)c2ccc(F)cc2F)s1,5.73%
17,COc1ccc2c(c1)CN(Cc1nc3c(cnn3C)c(=O)[nH]1)CC2,-2.019%
18,CO[C@H]1CCN(Cc2nccs2)C[C@@H]1Cc1ccccc1,1.604%
19,O=C(c1cccs1)N1CCC(n2nc(-c3ccco3)ccc2=O)CC1,-4.214%
20,Cc1cccc(C(C(=O)NCCc2nc(C)cc(=O)[nH]2)N(C)C)c1 (centres undefined),7.079%
21,COc1ccc(C(=O)N2C[C@@H](CN3CCCCC3)[C@@H](CO)C2)cc1Cl,-0.8846%
22,CC(C)=CCN1C[C@H]2CC[C@@H]1CN(Cc1coc(C)n1)C2,-7.778%
23,O=C1N(CCCc2ccccc2)CCCC1(O)CNCC1CCCCC1 (centres undefined),25.76%
24,O=C(O)CCNC(=O)Cc1csc(-c2cccc(Cl)c2)n1,119%
25,CC(C)N1CCOCC2(CCCN(C(=O)c3cn(C)cn3)C2)C1.O=C(O)C(F)(F)F (centres undefined),-9.46%
26,Cc1[nH]ccc1C(=O)N(Cc1ccc(O)cc1)CC1CC1,16.53%

row,Compound,Percent Effect
1,Cn1ncc2c(N3CCS(=O)(=O)CC3)nc(C3CCCC3)nc21,-3.304%
2,O=C1Nc2ccccc2C12CCCN(Cc1ccc3c(c1)OCCO3)C2 (centres undefined),-17.7%
3,Cc1noc(C)c1CN1CCc2ncnc(-c3ccc(F)cc3)c2CC1.O=C(O)C(F)(F)F,85.48%
4,COCCN(C)C[C@@H]1CN(C(=O)c2ccc(=O)n(C)c2)C[C@@H]1CO,59.39%
5,CS(=O)(=O)NC(=O)c1nnn(-c2ccccc2)c1C1CC1,97.89%
6,CCc1nc(CC(=O)N2CCN(c3cnccn3)CC2)cs1,8.255%
7,COc1ccc(CN(C)C2CSCCSC2)c2cccnc12,-27.46%
8,O=C(NCc1nncn1C1CC1)C1(c2ccc(F)cc2)CCOCC1,7.233%
9,Cc1cc(S(=O)(=O)NC(C)(C)CN)c(F)cc1F.Cl,112.3%
10,CC(NCc1ccc(C(C)(C)C)cc1)c1ccc(S(C)(=O)=O)cc1 (centres undefined),2.046%
11,O=C(O)c1ccccc1-c1ccc(CN2CCC(CO)C2)cn1 (centres undefined),95.58%
12,COc1cccc(N2CCN(C(=O)CO)CC2=O)c1,5.099%
13,Cc1ccnc(CC(C)N(C)c2cc(CCN)nc(C)n2)c1 (centres undefined),-16.25%
14,CCOC(=O)C1(Cc2ccccc2)CCCN(Cc2nccn2CC)C1 (centres undefined),6.244%
15,c1cncc(CNc2cccc(OCCN3CCCCC3)c2)c1,1.449%
16,CN1CCC(c2nnc3n2CCN(S(=O)(=O)c2ccccc2)C3)CC1,90.65%
17,CC1(C)CC(CN2CCC3(CCC(=O)N(C4CCC4)C3)CC2)CCO1 (centres undefined),-1.352%
18,C[C@H]1C[C@H]2CN(C(=O)C3=CCCC3)CC[C@H]2O1,-4.42%
19,Cc1nc(N2CCN(C(=O)c3ccccc3)CC2)cc(-n2ccnc2)n1,-0.4006%
20,CCC(NC(=O)c1ccco1)c1ccccc1OCC(=O)N1CCCC1 (centres undefined),7.206%
21,CC1CCCCN1Cc1nc(Cc2ccccc2)no1 (centres undefined),-14.27%
22,COc1ccc(CNc2cc(-c3nc(C)no3)ccn2)c(OC)c1,-6.518%
23,CNC(=O)CN1CCC2(CCCN(CC3CCOC3)C2)CC1.O=C(O)C(F)(F)F.O=C(O)C(F)(F)F (centres undefined),105.4%
24,CCC(=O)N1CCC(c2nc(N3CCOCC3)ncc2S(C)(=O)=O)CC1,98.3%
25,CS(=O)(=O)CCCC(=O)N1CCN(CC2CC2)c2ccccc21,-17.42%
26,CC(=O)N[C@@H]1CN(C(=O)CC2CCOCC2)C[C@H]1O,144.5%

row,Compound,Percent Effect
1,COCCOC1CCN(C(C(=O)O)c2ccc3c(c2)OCO3)CC1 (centres undefined),111.3%
2,COc1cccc(CN2CCC3(COCc4cnc(N(C)C)nc43)C2)c1.O=C(O)C(F)(F)F (centres undefined),-4.622%
3,Cc1cc(C2CCC2)nc(N(C)CCc2ccccn2)n1,10.11%
4,O=C(C1CC=CC1)N1CCCn2nnc(CNc3ncccn3)c2C1,108.6%
5,O=C(O)C(F)(F)F.c1cncc(N2CCC3(CCCN(c4ccncc4)C3)CC2)c1,92.43%
6,O=C1NCCCC12CCN(S(=O)(=O)N1CCOCC1)C2 (centres undefined),-15.95%
7,CCc1csc(C2CCCN(C(=O)CCn3cc(C)cn3)C2)n1 (centres undefined),-1.231%
8,CCOC(=O)[C@H]1[C@@H](O)C(=O)N(C)C12CCN(S(=O)(=O)CC)CC2,107.6%
9,CC(C)c1ncc(CN2CCCC(CO)C2)cn1 (centres undefined),-2.469%
10,CS(=O)(=O)NC1CCN(C(=O)c2ccc(F)cc2)CC1,22.77%
11,CC(C)NC(=O)N1CCC(c2nnc3ccc(C(=O)N(C)C)cn23)C1 (centres undefined),2.89%
12,FC(F)Oc1ccc(CN2CCOC3(CCOCC3)C2)cc1Cl,7.261%
13,COc1ccccc1C(=O)NC(c1ccccn1)[C@H]1CC[C@H](CN)CC1 (some centres undefined),100.4%
14,O=C(Nc1cccnc1)[C@H]1CN(Cc2ccccn2)C[C@H]2OCC[C@@H]12.O=C(O)C(F)(F)F.O=C(O)C(F)(F)F,-14.96%
15,Cc1nnc([C@]23COC[C@H]2CN(Cc2cnn(C)c2)C3)o1.O=C(O)C(F)(F)F,-19.13%
16,CC(=O)c1ccc(N2CCC(CO)(CCOc3ccccc3)CC2)nc1,-10.96%
17,CC(C)(C)CCN1CCCC(Cn2cc(CCO)nn2)C1 (centres undefined),-5.43%
18,COCc1nc(N(C)C)ncc1C(=O)Nc1ccn(C)n1,4.031%
19,Cl.Cn1cc(C(=O)NCc2cncc3c2CCN(S(C)(=O)=O)C3)cn1,98.76%
20,Fc1ccc(CN2CCCn3nnc(COCC4CC4)c3C2)cc1.O=C(O)C(F)(F)F,-22.46%
21,CN(C)C(CNC(=O)c1ncoc1-c1ccccc1)c1ccsc1 (centres undefined),-4.122%
22,Cc1ccc(CC(=O)N2CCCC(c3cc(C)[nH]n3)C2)cn1 (centres undefined),-0.4689%
23,CN1CCN(CCCOc2ccccc2CN2C[C@H]3CC[C@H]2C3)CC1,-24.99%
24,O=S(=O)(CC1CC1)c1ncc(CN2CCSCC2)n1CC1CCCO1 (centres undefined),-0.6342%
25,CCc1ccc(C(=O)O)cc1S(=O)(=O)Nc1c(C)ccn(C)c1=O,6.747%
26,O=C(Cc1csc(-c2ccccc2Cl)n1)NCc1cccc(C(=O)O)c1,96.86%
